The values below come from PubChem BioAssay AID1220 (Sanford-Burnham Center for Chemical Genomics, 2008).

The structures appear in SMILES notation. Out of some 190,000 compounds screened, about 1,300 (0.68%) were called active. Many of the other results were omitted from the sample, so actives are more common in it than they were. Values without a mark were called inactive. Cut-off read from the data, not from the text of the source: active = inhibition above about 50%; inactive = the rest.

Sequence of Mannose-6-phosphate isomerase (Homo sapiens) (P34949 whole entry, looked up): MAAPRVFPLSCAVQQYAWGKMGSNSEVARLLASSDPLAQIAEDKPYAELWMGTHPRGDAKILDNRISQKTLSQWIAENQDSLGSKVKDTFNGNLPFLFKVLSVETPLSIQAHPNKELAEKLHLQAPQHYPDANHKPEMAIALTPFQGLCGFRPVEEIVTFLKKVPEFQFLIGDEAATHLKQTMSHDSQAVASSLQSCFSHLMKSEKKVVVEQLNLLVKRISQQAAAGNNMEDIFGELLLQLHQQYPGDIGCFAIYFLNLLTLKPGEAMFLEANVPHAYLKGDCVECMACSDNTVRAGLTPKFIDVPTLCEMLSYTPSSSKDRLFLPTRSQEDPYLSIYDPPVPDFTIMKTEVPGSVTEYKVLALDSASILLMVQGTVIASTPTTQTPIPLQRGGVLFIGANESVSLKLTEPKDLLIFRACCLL

The experiment has as its target Mannose-6-phosphate isomerase (Homo sapiens) (UniProt P34949). As to the kind of experiment: human PMI inhibitors, high substrate, primary screen, biochemical, fluorescence intensity, high mannose 6-phosphate (AID 1220). The settings on record: recombinant PMI enzyme, coupled fluorescence intensity; at 20 µM; stronger effect = higher value.
Regarding `O=C(CSc1nnc(-c2cccs2)n1-c1ccccc1)NCC1CCCO1` (stereo unspecified), the inhibition (commonly the change of the read-out against control, counted positive when it falls) is 5.8%. The figure for `O=C1S/C(=C\c2ccc(N3CCOCC3)o2)C(=O)N1Cc1ccc(F)cc1` is 57.3% (active).

As for `CC(C)CN(C(=O)CSc1nnc(-c2ccco2)o1)c1c(N)n(Cc2ccccc2)c(=O)[nH]c1=O`, the inhibition is -2.6%. The figure for `CN1c2ccccc2N(C)C1c1c(O)ccc2ccccc12` is 55.3% (active); for `O=[N+]([O-])/C=C/c1c(OCc2ccccc2)ccc2ccccc12` it is 3.1%. For the molecule `Cc1occc1-c1nnc(SCC(=O)N2CCOCC2)n1CC(C)C`, the inhibition is 6.1%. The figure for `COc1cccc(NC(=O)NC2(C(F)(F)F)Oc3ccccc3O2)c1` is 48.7%; for `C=CCn1c(O)c(CN2CCOCC2)c(C)c(C#N)c1=O` it is 56.6% (active); for `CCOC(=O)Cn1cc(C(=O)c2cccs2)c2ccccc21` it is 5.6%. As to `COc1ccc(C)cc1NC(=O)c1ccoc1C`, the inhibition is 3.7%. To `CN(C)CC/C=C1/c2ccccc2Sc2c(O)cc(Cl)cc21` belongs 50% (active); to `C=CCNC(=S)N1CCC(C(=O)c2ccc3c(c2)OCCO3)CC1`, 12.3%. To `Cc1ccc(/C=C/C(=O)N2CC(=O)Nc3ccccc32)o1` belongs 1.3%; to `N#CC(=C=[N-])C1=C(C#N)C(c2ccccc2F)C([n+]2ccccc2)C(O)(C2CC2)N1` (stereo unspecified), 21.1%. The figure for `Cc1ccc2[nH]c(=O)c(CN(Cc3ccccc3Cl)C(=O)N3CCOCC3)cc2c1` is 8.8%; for `COc1ccc(/C(N)=N/OC(=O)COc2ccccc2Cl)cc1` it is 6.3%; for `Cn1ncc(N=Cc2ccccc2)c1C(=O)Nc1cccc(Cl)c1` it is 14.7%.

In the case of `Cn1c(-c2ccc(F)cc2)cnc1NCc1cc2c(cc1[N+](=O)[O-])OCO2`, the inhibition was 15.7%.

Turning to `Cc1c(CN2CCCCC2)c(O)n(CCCO)c(=O)c1C#N`, the inhibition is 52.1% (active). To `COc1cccc(NC(=O)c2ccc(-c3ccccc3[N+](=O)[O-])o2)c1` belongs -0.2%; to `O=[N+]([O-])c1ccc(Oc2ccc(F)cc2Br)c2ccncc12`, 50% (active); to `CCc1ccc(OCC(=O)OCC(=O)c2ccc3c(c2)NC(=O)CO3)cc1`, 5%. To `CCN(CC)S(=O)(=O)c1ccc(N2C(=O)Nc3ccccc3N2O)cc1` belongs -8.2%; to `N#Cc1c(N2CCCCC2)nc(N)c2c(N)nc3c(c12)CC(CCl)O3` (stereo unspecified), 47.3%.

For the molecule `Cc1ccc(NC2=C/C(=N\S(=O)(=O)c3cccs3)c3ccccc3C2=O)c(C)c1`, the inhibition was 50.1% (active). The figure for `Cc1nc(N2CCCC2)c2ccsc2n1` is -2.9%. The figure for `Oc1ccc(Br)cc1C=Nc1ccc2[nH]ncc2c1` is 55.4% (active); for `Cc1cc(Cl)ccc1N=c1ssnc1Cl` it is 13.6%. To `Cc1ccc(N=Cc2ccc(N(C)C)cc2)cc1C` belongs 10%; to `Cc1cc([N+](=O)[O-])ccc1NCc1ccccc1[N+](=O)[O-]`, 21.5%; to `Cc1cc(NC(=O)COC(=O)CCCOc2ccc(Cl)cc2C)no1`, 4.5%.

As for `COc1ccc(/C=C(/NC(=O)c2ccccc2)C(=O)N/N=C/c2ccc3c(c2)OCO3)cc1OC`, the inhibition is -10.4%.

In the case of `O=C(Oc1cccc2cccnc12)c1cccc([N+](=O)[O-])c1`, the inhibition was 44.3%. To `CN(C)c1cccc2c(C=C(C#N)C#N)ccc(N(C)C)c12` belongs 63.9% (active). The figure for `COc1cc(/C=C(\C#N)c2nc3ccccc3[nH]2)cc(Br)c1OCc1ccccc1` is -16.7%; for `COC(=O)c1nc2nc(C)cc(=O)n2[nH]1` it is 3.3%; for `CCN(CCO)c1ccc(NC(=S)Nc2cccc(S(=O)(=O)N(C)C)c2)cc1` it is 54.1% (active). To `CCN=c1scc(-c2ccco2)n1/N=C/c1ccc(O)cc1` belongs -22.4%; to `Cc1nc2n(n1)C(O)c1cc([N+](=O)[O-])ccc1S2` (stereo unspecified), 7.3%. On to `CC(C)OP(=O)(c1ccccc1)c1ccccc1`, for which the inhibition was -8.8%. To `CC(C)OCCCNc1ncc2c(n1)CC(c1ccc(N(C)C)cc1)CC2=O` (stereo unspecified) belongs 22.7%; to `CC(/C=N\NC(=O)CN1CCN(Cc2ccccc2)CC1)=C\c1ccco1`, 9.7%; to `CN(C)/C=C1/Oc2c(ccc3ccccc23)C1=O`, 59.2% (active). The figure for `CCc1nnc(N/N=C/c2ccc(-c3ccc([N+](=O)[O-])cc3)o2)n1N` is 41.3%. Regarding `O=C(O)C1=C[C@@H](c2ccc3c(c2)OCO3)C[C@@H](OCc2ccc(CO)cc2)O1`, the inhibition is 4.3%. To `O=[N+]([O-])c1cccc(/C=N/NC2=NCCCCC2)c1` belongs -4.3%. With `Cc1cc(/C=C(\C#N)C(=O)NC2CCCCCC2)c(C)[nH]1`, the inhibition is 1.5%. `CN1CCN(c2ccc(NC(=O)c3sc4ccccc4c3Cl)cc2)CC1`: the inhibition was 10.7%.

As to `CCN1C(=O)C(CC(=O)Nc2ccccc2)S/C1=N\c1ccccn1` (stereo unspecified), the inhibition was -2.2%. To `O=C1CCC2=C(CCCC2=O)N1` belongs 0.9%.

Take `Nc1ccc2nn(-c3cccc4ccccc34)nc2c1`: the inhibition is 62.8% (active). For the molecule `COc1ccc(/C=N/NS(=O)(=O)c2ccc(C)cc2)cc1OC(=O)c1ccc(C)cc1`, the inhibition is -3.5%. To `COC(=O)C(C(C)=O)C1=C/C(=N\S(=O)(=O)c2ccc(C)cc2)c2ccccc2C1=O` (stereo unspecified) belongs 18%; to `O=C(C1CCN(c2nc3nonc3nc2N2CCCCC2)CC1)N1CCOCC1`, 14.3%; to `CCCCn1c2nc3ccccc3nc2c2c(=O)n(C(C)CC)cnc21` (stereo unspecified), 53.2% (active). As to `COc1ccc(C2C(C#N)=C(N)N(c3ncn[nH]3)C3=C2C(=O)CCC3)cc1` (stereo unspecified), the inhibition is 43.2%.

Turning to `Nc1nc(SCc2c(Cl)cccc2Cl)n[nH]1`, the inhibition was -8.6%. The figure for `O=S(=O)(Nc1cc(Sc2cccc3cccnc23)c(O)c2ccccc12)c1ccc(F)cc1` is 51.1% (active). For the molecule `COC(=O)c1ccc(CSc2ccc3nnc(-c4cccnc4)n3n2)o1`, the inhibition is 0.3%. To `CN1CCC(N2CCCC(C(=O)O)C2)CC1` (stereo unspecified) belongs -1.5%. To `COc1ccc(NC(=O)Nc2ccc(N3CCOCC3)c3nonc23)c(OC)c1` belongs 55.8% (active); to `O=C(CN1C(=O)C2C3CCC(C3)C2C1=O)NCc1ccco1` (stereo unspecified), 6.5%; to `CC(c1ccco1)N(C(=O)c1ccc(C(F)(F)F)cc1)c1ccccn1` (stereo unspecified), 8.9%. To `CCC(=O)NCCNc1nc2cc(C)cc(C)c2cc1C#N` belongs 12.8%; to `Fc1ccc(-n2nnc(-c3cccnc3)n2)cc1`, -1.8%.

As for `CCNC(=S)N/N=C/c1ccccc1[N+](=O)[O-]`, the inhibition was -1.5%. As to `CC(=O)OC1CC(C)(C)N(OC(=O)c2ccccc2)C(C)(C)C1`, the inhibition is -2.2%. As to `CCOC(=O)Nc1sc2c(c1C(N)=O)CCC(C)C2` (stereo unspecified), the inhibition was -7.3%. As to `COc1cc2cc(C(N)=O)c(N)nc2cc1OC`, the inhibition is -0.4%. To `COc1ccccc1/C=N/NC(=O)c1ccccc1Cl` belongs 2.7%.

As to `Nc1ncc(-n2cncn2)c(-c2ccc(Cl)cc2)n1`, the inhibition was 9.9%. The figure for `O=C1Nc2c(Br)cc(Br)cc2C1(O)N1CCOCC1` (stereo unspecified) is 55.6% (active); for `COc1ccc(OCC(=O)N/N=C/c2ccsc2)cc1` it is 17.2%. The figure for `O=C(NCc1ccc2c(c1)OCO2)Nc1ccc2nsnc2c1` is 26.7%; for `COC(=O)c1ccc(NC(=O)C2CCCN2S(=O)(=O)c2ccc(C)cc2)cc1` (stereo unspecified) it is 2.7%.

Turning to `CC(C)=C1C2C=CC1C(C(=O)Nc1cccc(C)c1)C2C(=O)O` (stereo unspecified), the inhibition is 0.3%. The figure for `COC(=O)c1c(-c2ccc(C)cc2)csc1NC(=O)C1CC=CCC1C(=O)O` (stereo unspecified) is 2.6%. To `CC(C)CC(=O)NC(=S)Nc1ccccn1` belongs -9.5%. To `CC1CCN(c2cc(N(C)CCO)c([N+](=O)[O-])c3nonc23)CC1` belongs 50.7% (active). As to `CCCc1c(C)c2c(C)[nH]nc2oc1=O`, the inhibition was 1.7%. The figure for `Cc1ccc(Nc2nnc(SCc3cc(=O)n4ccsc4n3)s2)c(C)c1` is 8.6%; for `COc1ccc(CN2CCCC(CNC(=O)c3ccc(F)cc3)C2)c(F)c1` (stereo unspecified) it is -6%. The figure for `CCN(CC)c1ccc(N=Cc2c(C)[nH]c3ccccc23)cc1` is 69.7% (active). The figure for `Cc1cccc(C)c1NC(=O)CSc1nnc(-c2cccnc2)o1` is 5.5%. Regarding `C/C(=N\NC(=O)CN(c1ccccc1Br)S(C)(=O)=O)c1cccs1`, the inhibition was -17.2%. The figure for `CN(C)C(=O)c1cn(-c2ccccc2)nc1-c1cccs1` is -7.1%. For the molecule `CCn1c(CSc2nc3ccccc3s2)nnc1SCC(N)=O`, the inhibition is 1.7%. To `CN(Cc1ccccc1)c1ccc(S(=O)(=O)N2CCC(C(=O)O)CC2)cc1[N+](=O)[O-]` belongs 10.6%; to `O=C(NCCN1CCOCC1)c1cc2cc(Br)ccc2oc1=O`, 9.2%; to `Cc1oc(/N=C/c2ccc(O)cc2O)c(C#N)c1C`, 8.5%. Consider `COc1cc(CN2CCC(C(=O)NC3CCCC3)CC2)cc(OC)c1O`, for which the inhibition is 63.9% (active). For `CC(=O)NC(CC(=O)NC12CC3CC(CC(C3)C1)C2)c1ccccc1` (stereo unspecified), the inhibition was 1.3%. To `CC(=O)C(=Nc1ccccc1Cl)NNc1ccc(Cl)cc1` belongs -52.8%; to `COc1ccc(NS(=O)(=O)c2cc(NC(=O)Cn3cnc4c3c(=O)n(C)c(=O)n4C)ccc2C)cc1`, 8.9%.

`CCCn1c(=O)c2c(nc(Br)n2CCC)n(C)c1=O`: the inhibition was -0.3%. In the case of `C[C@]12CC[C@@H]3c4cc(O)c(O)cc4CC[C@H]3[C@@H]1CC[C@@H]2O`, the inhibition is 27.9%.
